The sample as a whole holds a higher share of hits than the screen did.
Tgondii IFNg: T. gondii growth inhibition with IFN-gamma, primary screen, cell-based; AID 1259416, 2018; Toxoplasma gondii growth in IFN-gamma-treated host cells; active compounds read low; activity change, negative = inhibition, % (concentration not given with the values); 69,000 compounds, 3.8% hits; in the data active = activity change below about -70%, passing the limit was not always enough;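 note: host cells are HeLa cells infected with Toxoplasma gondii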
A number is an active result; ! = not active in a repeat.

For CCOCCN1C[C@@H]2[C@H](C1)OC[C@@H]2C(=O)Nc1cccnc1 the results were Tgondii IFNg inactive.
`COc1ccc(C2=NCC(=O)N(Cc3nc(-c4ccccc4)oc3C)c3sc4c(c32)CCCC4)cc1` gave Tgondii IFNg -87.
Screening CC(NC(=O)c1cc2cccnc2n(Cc2ccccc2)c1=O)c1ccccc1 (stereo unspecified) returned Tgondii IFNg -91.
CC(=O)NCCN1CC=C(c2cnn(Cc3ccc(F)cc3)c2)CC1 was read as Tgondii IFNg inactive.
O=C1CC[C@@]2(O)[C@H]3Cc4ccc(O)c5c4[C@@]2(CCN3CC2CC2)[C@H]1O5 was read as Tgondii IFNg inactive.
O=C1N(c2cncnc2)CCC12CCCN(Cc1ccccn1)C2 (stereo unspecified) was read as Tgondii IFNg inactive.
CC12CC[C@H]3[C@@H](CCC4(O)C[C@H](O)CCC34/C=N/NC(=O)Cc3ccccc3)C1(O)CCC2C1=CC(=O)OC1 (stereo partly specified) was read as Tgondii IFNg inactive.
`O=c1[nH]c2ccccc2n1C1CCN(CCCC(c2ccc(F)cc2)c2ccc(F)cc2)CC1` gave Tgondii IFNg -95!.
CC(=O)O[C@@H]1CC2C(C)(C)C(=O)C=C[C@]2(C)C2CC[C@]3(C)C(=CC(=O)O[C@H]3c3ccoc3)[C@@]21C (stereo partly specified) was read as Tgondii IFNg -88.
For Cc1ccccc1NC(=O)c1c(O)c2cccnc2n(Cc2ccccc2)c1=O the results were Tgondii IFNg inactive.
Screening CC(C)OCCCNC(=O)c1cc2cccnc2n(Cc2ccc(F)cc2)c1=O returned Tgondii IFNg inactive.
For CCCN1C(=O)C(C(=O)/C=C/c2ccc(C)cc2)C2c3ccccc3OC13CCCCC23 (stereo unspecified) the results were Tgondii IFNg inactive.
For CCCCn1c(=O)c(C(=O)Nc2ccccc2C(=O)OCC)c(O)c2ccccc21 the results were Tgondii IFNg inactive.
Oc1ccc2c3c1O[C@H]1c4[nH]c5c(c4C[C@@]4(O)[C@@H](C2)N(CC2CC2)CC[C@]314)C[C@@]1(O)[C@H]2Cc3ccc(O)c4c3[C@@]1(CCN2CC1CC1)[C@H]5O4 was read as Tgondii IFNg inactive.
CCCN1CCC[C@@H]2Cc3[nH]ncc3C[C@H]21 was read as Tgondii IFNg -73.
Fc1ccc(CN2CC3(CCN(c4ncccn4)C3)C2)cc1 was read as Tgondii IFNg inactive.
Cc1ccc(NC(=O)c2cc3cccnc3n(Cc3ccc(F)cc3)c2=O)cc1 was read as Tgondii IFNg inactive.
Screening COCc1cncc2c1CCN(C1CCOC1)C2 (stereo unspecified) returned Tgondii IFNg -109.
Screening COc1cccc(CCNC(=O)c2cc3cccnc3n(Cc3ccccc3)c2=O)c1 returned Tgondii IFNg inactive.
Screening O=C(NC1CCCCCCC1)c1cn(Cc2ccccn2)cc(C(=O)N2CCc3ccccc3C2)c1=O returned Tgondii IFNg inactive.
Cc1ccc2c(n1)N(C)CCN(c1ncccn1)C2 was read as Tgondii IFNg inactive.
Screening CCCn1cc(C(=O)CC(=O)OC)cn1 returned Tgondii IFNg inactive.
Screening Cc1cccc(S(=O)(=O)N2CC[C@@H]3CNC[C@@H]32)c1 returned Tgondii IFNg inactive.
O=C(O)CN1CCOCC2(CC(CNc3ccccn3)CO2)C1 (stereo unspecified) was read as Tgondii IFNg inactive.
For CN1C[C@@H]2CC[C@H](CC1=O)N2Cc1cnc(-c2ccco2)nc1 the results were Tgondii IFNg inactive.
CC(C)NC(=O)C1=NOC2(CCNC2)C1 (stereo unspecified) was read as Tgondii IFNg inactive.
Cn1nc(C2CNCCO2)c2cccnc21 (stereo unspecified) was read as Tgondii IFNg inactive.
For Cc1ccc(CN2C[C@@H]3OCCN(c4ncccn4)[C@H]3C2)s1 the results were Tgondii IFNg inactive.
`Cc1cc(Cl)ccc1OCC(=O)O` gave Tgondii IFNg inactive.
`Cc1oc2c(c1CC(=O)N(C)CCN(C)C)C(=O)CC(C)(C)C2` gave Tgondii IFNg inactive.
`C[C@@H]1O[C@@H](O[C@@H]2C[C@@H](O)[C@]3(CO)[C@H]4[C@H](O)C[C@]5(C)[C@@H](C6=CC(=O)OC6)CC[C@]5(O)[C@@H]4CC[C@]3(O)C2)[C@H](O)[C@H](O)[C@H]1O` gave Tgondii IFNg -81.

Compound activity (PubChem BioAssay)
